Shown are actives, neighbours in structure and some others; about 2.3% of the full set was active somewhere.
M1 antag = human M1 muscarinic receptor antagonists, primary screen, CHO-K1 cells, Fluo-8 calcium fluorescence, 1536-well. Muscarinic acetylcholine receptor M1 (Homo sapiens), P11229. CHO-K1 hM1, ACh EC80 antagonist. inhibition, % at 3 µM. 360,000 compounds, 1.3% hits. AID 588852, 2011;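 active means percent inhibition above its own plate's cutoff, namely the mean of that plate's compound wells plus 3 SD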;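 further: peak over basal fluorescence ratio during 140 s after agonist addition; 0% = ACh EC80 plus DMSO and 100% = DMSO alone without agonist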
Target sequence (P11229 whole entry, looked up): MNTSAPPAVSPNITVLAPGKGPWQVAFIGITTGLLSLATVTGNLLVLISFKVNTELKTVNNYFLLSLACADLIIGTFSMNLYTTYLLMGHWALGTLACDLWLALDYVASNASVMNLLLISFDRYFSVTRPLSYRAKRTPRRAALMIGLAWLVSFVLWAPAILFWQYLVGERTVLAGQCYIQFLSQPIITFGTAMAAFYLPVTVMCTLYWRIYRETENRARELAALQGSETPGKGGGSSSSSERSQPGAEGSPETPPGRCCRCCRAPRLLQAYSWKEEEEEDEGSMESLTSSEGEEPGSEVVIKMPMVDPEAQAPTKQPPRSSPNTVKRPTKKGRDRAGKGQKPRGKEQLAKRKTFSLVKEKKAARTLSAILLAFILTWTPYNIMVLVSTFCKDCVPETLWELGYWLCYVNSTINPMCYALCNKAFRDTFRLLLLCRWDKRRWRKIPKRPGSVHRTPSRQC
CHRM1 PAM = human M1 muscarinic receptor positive allosteric modulators, primary screen, CHO-K1 cells, Fluo-8 calcium fluorescence, 1536-well; CHO-K1 hM1, ACh EC20; 0% = ACh EC20, 100% = maximal ACh; activation, % at 3 µM; 360,000 compounds, 0.088% hits; Muscarinic acetylcholine receptor M1 (Homo sapiens), P11229; in the data active means activation above about 19%, passing the limit was not always enough
M1 PAM parental = nonselective calcium activators in parental CHO-K1 cells, primary screen, counter-screen for M1 PAM project, cell-based, Fluo-8 calcium fluorescence, full deck, 1536-well. ATP EC20; 0% at ATP EC20, 100% at ATP max. activation, % at 3 µM. 360,000 compounds, 0.02% hits;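 active means activation above the run cutoff, the mean activation of all test compounds plus 3 SD, cut at about 40% in these data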;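 further: peak over basal fluorescence ratio in a 140 s read after ATP addition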
CHO-K1 Ca antag = counter-screen for M1 antagonists: effect in parental CHO-K1 cells | ATP-induced calcium, Fluo-8 fluorescence | inhibition, % at 3 µM | 360,000 compounds, 0.6% hits;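 active means inhibition above a per-plate cutoff, the plate's mean sample inhibition plus 3 SD, cut at about 24% in these data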;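 further: 0% = DMSO plus EC80 ATP and 100% = DMSO alone without ATP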
CHRM1 agonist = human M1 muscarinic receptor agonists, primary screen, Fluo-8 calcium fluorescence, CHO-K1 cells, HTS; CHO-K1 hM1, agonist mode; 0% DMSO, 100% acetylcholine EC100; activation, % at 3 µM; 360,000 compounds, 0.33% hits; AID 588814, 2011;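 active means activation above the run's mean compound activation plus 3 SD, cut at about 16% in these data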;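 further: peak over basal fluorescence ratio within a 140 s kinetic read after compound addition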
M1 ag parental = counter-screen for M1 agonists: effect in parental CHO-K1 cells; Fluo-8 calcium fluorescence; scaled to maximal ATP response, vehicle zero; activation, % at 3 µM; 360,000 compounds, 0.48% hits; AID 602248, 2012; in the data active means activation above about 15%;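 further: untransfected CHO-K1 host cells lacking M1 receptor as counterscreen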
* = called active by the depositor.

SMILES	M1 antag	CHRM1 PAM	M1 PAM parental	CHO-K1 Ca antag	CHRM1 agonist	M1 ag parental
CC1CCN(S(=O)(=O)c2ccc3c(c2)N(CC(=O)NCCCN2CC(C)CC(C)C2)C(=O)CS3)CC1 (stereo unspecified)	-14	8	18	-10	-5	1
C[C@@H]1CN([C@@H](C)CO)C(=O)CCCn2nncc2CO[C@@H]1CN(C)S(=O)(=O)c1ccc(F)cc1	-6	8	0	-10	-4	0
COC(=O)c1[nH]c2ccc(C)cc2c1NC(=O)CCN1CCN(Cc2ccc3c(c2)OCO3)CC1	61*	-33	12	-17	-15	1
Cc1ccc(NC(=O)C2CCN(S(=O)(=O)c3c(C)nn(C)c3C)CC2)c(Cl)c1	-9	6	16	37*	-4	2
CC12CC3CC(C1)CC(C(=O)NNC(=O)c1ccncc1)(C3)C2	63*	-30	9	-12	-8	0
COc1cc(S(=O)(=O)N2CCN(C)CC2)c(OC)cc1Cl	-2	12	-7	24*	-2	0
COc1ccc(NC(=O)COc2ccccc2)cc1Cl	-11	8	-10	-4	-3	1
O=C1Nc2cc(C(=O)NCCCN3CCCC3)ccc2S/C1=C/c1ccccc1F	-11	6	24	3	-6	0
COc1ccc(-c2nc3c(c(SCC(=O)N4CCOCC4)n2)COC(C)(C)C3)cc1	1	5	-6	30*	-4	0
CC(=O)c1cccc(NC(=O)C2CCCN(S(C)(=O)=O)C2)c1 (stereo unspecified)	-8	6	9	2	9	0
Brc1ccc2ncnc(Nc3cccc4ccccc34)c2c1	-5	2	12	-12	12	19*
Cc1ccc(/C=C/c2nc3ccccc3c(=O)n2CCc2ccccc2)cc1	-10	6	-15	26*	-5	0
CN1CCC(Oc2ccccc2Sc2ccc(C(F)(F)F)cc2)CC1	64*	-24	14	-5	-10	1
Cc1ccc(CC(=O)Nc2ccccc2-c2ccccc2)cc1C	10	-7	-14	25*	-8	-1
CCn1cc(S(=O)(=O)NC2CCCCC2)cn1	0	1	-21	12	-1	0
O=C(c1cc(COc2cccc(C(F)(F)F)c2)on1)N1CCC(c2ccncc2)CC1	38*	-13	1	19	-1	11
COCC(=O)N1CCC(c2nc3ccccc3[nH]2)CC1	-5	0	-2	-8	20*	1
Cc1onc(-c2ccccc2)c1C(=O)Nc1ccc(-c2nnc3n2CCCCC3)cc1	-8	2	-6	4	-5	1
CC(C)OC(=O)/C(C#N)=C\c1cccnc1	2	-1	-7	-14	-3	0
CC1CCc2sc(NC(=O)C3CC(Cl)=CCC3C(=O)O)c(C#N)c2C1 (stereo unspecified)	9	-9	-13	0	-8	0
O=C(CNCc1ccc(Cl)cc1)Nc1ccc(C(=O)N2CCCCCC2)cc1	-7	5	17	-12	-3	10
Cc1ccc2c(c1)nnn2C1CCN(S(=O)(=O)c2cccc(S(=O)(=O)N(C)C)c2)CC1	37*	-12	3	5	3	12
CCOC(=O)CN1C(=O)N(CC(=O)OCC)C(c2ccccc2)(c2ccccc2)C1=O	-17	14	-14	11	-3	0
Cc1cc(NC(=O)Nc2ccc(Cl)c(Cl)c2)no1	9	-1	-14	13	3	7
O=C(NCc1ccco1)C(=O)NCC1OCCN1S(=O)(=O)c1ccc(F)cc1 (stereo unspecified)	14	-9	1	5	-4	0
Cc1cccc(C(C)C)c1NC(=O)COC(=O)CCN1C(=O)C2CC=CCC2C1=O (stereo unspecified)	-8	3	-8	-4	1	3
CC(C)CCN1CCN(Cc2cc3ccccc3[nH]2)CC1CCO (stereo unspecified)	-3	12	11	12	1	16*

Source: PubChem BioAssay (The Scripps Research Institute Molecular Screening Center)
